Columns and labels:
AAK1 = conditions: concentration: 1 μM, replicates: in singlicate; n = 1
ABL1-nonphosphorylated = conditions: concentration: 1 μM, replicates: in singlicate; n = 1
ABL1-phosphorylated = conditions: concentration: 1 μM, replicates: in singlicate; n = 1
ABL2 = conditions: concentration: 1 μM, replicates: in singlicate; n = 1
ACVR1B = conditions: concentration: 1 μM, replicates: in singlicate; n = 1
ACVR1 = conditions: concentration: 1 μM, replicates: in singlicate; n = 1
ACVR2A = conditions: concentration: 1 μM, replicates: in singlicate; n = 1
ACVR2B = conditions: concentration: 1 μM, replicates: in singlicate; n = 1
ACVRL1 = conditions: concentration: 1 μM, replicates: in singlicate; n = 1
ADCK3 = tested on: T1, ADCK3; conditions: concentration: 1 μM, replicates: in singlicate; n = 1
T1 construct: gene CABC1

ADCK4 = conditions: concentration: 1 μM, replicates: in singlicate; n = 1
AKT1 = conditions: concentration: 1 μM, replicates: in singlicate; n = 1
AKT2 = conditions: concentration: 1 μM, replicates: in singlicate; n = 1
VPS34 = tested on: T2, VPS34;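 also: kd values determined as follow-up on hits from a single-replicate KINOMEscan panel screen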
T2 construct: gene PIK3C3
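For %Inh in this document: KINOMEscan kinase panel screen.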

SMILES	%Inh (AAK1) [%]	%Inh (ABL1-nonphosphorylated) [%]	%Inh (ABL1-phosphorylated) [%]	%Inh (ABL2) [%]	%Inh (ACVR1B) [%]	%Inh (ACVR1) [%]	%Inh (ACVR2A) [%]	%Inh (ACVR2B) [%]	%Inh (ACVRL1) [%]	%Inh (ADCK3) [%]	%Inh (ADCK4) [%]	%Inh (AKT1) [%]	%Inh (AKT2) [%]	Kd (VPS34) [µM]
Nc1nc(-c2cccnc2)c(-c2ccnc3ccccc23)s1 [GW684083]	57	0	0	12	10	32	0	0	12	24	45	0	1	
CSc1nn2c(=O)cc(N3CCOCC3)nc2n1Cc1cccc(Cl)c1Cl [GSK2347225]	7	0	0	14	0	18	0	12	0	18	28	0	9	0.00072
COc1cc2ncnc(Nc3ccc(OCc4ccccc4Br)c(Cl)c3)c2cc1OC.Cl [GI261590]	15	0	0	16	0	0	0	4	0	22	37	0	5	
O=c1cc(N2CCOCC2)nc2n(Cc3cccc(Cl)c3)ccn12 [GSK2296823]	0	0	7	12	0	0	0	0	0	24	0	0	3	0.035
CC(C)(C)c1ccc(-n2cnc3c(N)ncnc32)cc1 [SKF-97263]	1	0	0	7	0	10	7	0	0	23	0	0	12	
Nc1nccc2scc(-c3ccc4c(c3)CCN4C(=O)Cc3cc(F)ccc3F)c12 [GSK2587663]	0	0	0	18	0	0	0	0	0	24	35	0	17	
Cl.c1ccc(Cn2ncc3cc(Nc4ncnc5ccccc45)ccc32)cc1 [GW273749]	30	38	17	0	0	5	0	0	0	7	22	0	13	

Source: publication PMC5540273 (PLoS ONE, 2017)
